Molecules are shown by their SMILES.

Chain of Focal adhesion kinase 1 (Homo sapiens) (Q05397 whole entry, looked up): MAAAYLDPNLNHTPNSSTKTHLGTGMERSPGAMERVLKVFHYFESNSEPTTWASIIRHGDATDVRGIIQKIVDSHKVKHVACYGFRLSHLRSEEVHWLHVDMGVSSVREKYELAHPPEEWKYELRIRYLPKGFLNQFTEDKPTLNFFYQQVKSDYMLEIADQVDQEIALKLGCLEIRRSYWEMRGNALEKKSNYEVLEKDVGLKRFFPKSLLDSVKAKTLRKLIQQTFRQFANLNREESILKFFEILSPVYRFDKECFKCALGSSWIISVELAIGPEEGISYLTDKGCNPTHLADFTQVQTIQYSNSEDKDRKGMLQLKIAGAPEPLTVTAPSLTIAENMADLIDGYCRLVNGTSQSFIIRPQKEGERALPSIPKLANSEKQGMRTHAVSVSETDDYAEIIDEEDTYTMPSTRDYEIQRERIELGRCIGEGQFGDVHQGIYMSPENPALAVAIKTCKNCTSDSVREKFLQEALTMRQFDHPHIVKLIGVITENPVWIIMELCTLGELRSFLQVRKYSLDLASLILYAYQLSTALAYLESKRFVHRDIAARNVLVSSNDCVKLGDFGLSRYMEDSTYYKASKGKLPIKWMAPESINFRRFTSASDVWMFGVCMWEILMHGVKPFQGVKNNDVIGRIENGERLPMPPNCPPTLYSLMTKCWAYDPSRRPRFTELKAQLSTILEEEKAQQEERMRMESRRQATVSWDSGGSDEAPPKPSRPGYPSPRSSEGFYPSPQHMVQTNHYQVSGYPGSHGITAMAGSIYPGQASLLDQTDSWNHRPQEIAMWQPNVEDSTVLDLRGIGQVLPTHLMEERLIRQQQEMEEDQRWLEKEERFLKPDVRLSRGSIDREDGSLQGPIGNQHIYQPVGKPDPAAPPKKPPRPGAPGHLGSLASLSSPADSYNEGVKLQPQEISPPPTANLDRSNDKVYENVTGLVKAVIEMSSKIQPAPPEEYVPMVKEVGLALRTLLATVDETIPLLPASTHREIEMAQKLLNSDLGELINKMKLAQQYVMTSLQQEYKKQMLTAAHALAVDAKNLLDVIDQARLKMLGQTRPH

The assay concerns the target Focal adhesion kinase 1 (Homo sapiens) (UniProt Q05397). As to the kind of experiment: small-molecule microarray binders of FAK, primary screen, biochemical, 635/667 nm fluorescence, BSA, DTT (AID 1130).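 Further: composite of spot emission at 667 nm and signal to noise over triplicate slides.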 Conditions: PTK2 binding, 635 nm fluorescence, higher = more signal.
In turn, `COc1ccc([Si](C)(C)[C@@H]2[C@@H](CCO)O[C@]3(C(=O)N(Cc4cccc(N5CCOC5=O)c4)c4ccccc43)[C@H]2C)cc1` registered a composite z-score of -0.0325.
The figure for `COCCOC(=O)N1C(=O)[C@@]2(c3ccccc31)[C@H](C(N)=O)[C@H]1C(=O)O[C@H](c3ccccc3)[C@H](c3ccccc3)N1[C@@H]2c1ccc(O)cc1` is 0.386.
`O=C1C[C@@](C(=O)NCc2ccccc2)(c2ccc([N+](=O)[O-])cc2)[C@@H](c2ccc(CO)cc2)N1CC12CC3CC(CC(C3)C1)C2`: the composite z-score came out at 1.42.
The figure for `COCC(=C=CC[C@H](O)c1cccc(OCCO)c1)CCO` is -0.0436; for `COCCCNC(=O)[C@@]1(Cc2ccccc2CN=[N+]=[N-])N=C(c2ccc(OCCCO)cc2)O[C@H]1c1ccccc1CN=[N+]=[N-]` it is 0.125.
The figure for `COC(=O)[C@]1(Cc2ccccc2)N=C(c2ccc(OCCCO)cc2)O[C@@H]1c1ccccc1N=[N+]=[N-]` is 0.442; for `COC(=O)[C@@]1(Cc2ccc(F)cc2)[C@H]2c3cc(C(=O)N(C)C)n(Cc4ccc(C)o4)c3C[C@H]2CN1C(=O)c1ccccc1` it is -0.42.
To `CC(C)=CCCC(C)=CC(O)C1C=CC2C(=O)N(c3ccccc3)C(=O)C2N1Nc1ccc(C(C)C)cc1` (stereo not given) belongs 0.526.
Take `COc1ccccc1CN1C(=O)c2ccccc2[C@@H](C(=O)NCc2ccccc2)[C@@H]1c1ccc(CO)cc1`: the composite z-score is 0.377.
To `CC#CC(=O)Oc1ccc(Br)cc1C=CC(=O)OCC` belongs 0.167.
The figure for `O=C(NC1CC1)[C@@H]1c2ccccc2C(=O)N(C2Cc3ccccc3C2)[C@H]1c1ccc(CO)cc1` is 0.167; for `COCCCNC(=O)[C@@H]1c2ccccc2C(=O)N(Cc2ccccc2OC)[C@H]1c1ccc(CO)cc1` it is 0.503.
To `O=C(O)[C@H](Cc1ccccc1)n1cc(-c2ccccc2)nn1` belongs 0.218.
Turning to `C=CC[C@]1(C(=O)NCc2ccccc2)N=C(c2ccc(OCCCO)cc2)O[C@H]1c1ccccc1CN=[N+]=[N-]`, the composite z-score came out at 0.112.
To `CN1C(=O)C2C=CC(C(O)c3ccc(F)cc3)N(N(c3ccccc3)c3ccccc3)C2C1=O` (stereo not given) belongs 0.0202; to `C=CCC(OC(C)=O)[C@@H]1[C@@H](N(Cc2ccc(-c3cccc(C(F)(F)F)c3)o2)C(=O)Cc2ccc(OC)cc2)c2cc(OCCCO)ccc2N1C(=O)c1ccc2ccccc2c1` (stereo not given in full), -0.198; to `CN(C)CCCCCCNC(=O)[C@@H]1C[C@@H]2C(=O)N[C@@H](CCCC[N+](C)(C)C)C(=O)N2[C@@H]1c1ccc(O)cc1`, 0.678.
The figure for `CC(C)CNC(=O)[C@@]1(Cc2ccccc2I)c2ccccc2C(=O)N(Cc2ccccc2C(F)(F)F)[C@H]1c1ccc(CO)cc1` is -0.287; for `C=CC[C@]1(C(N)=O)N=C(c2ccc(OCCCO)cc2)O[C@H]1c1ccccc1` it is 0.784.
In the case of `COCCCNC(=O)[C@@]1(Sc2ccc(C)cc2)CC(=O)N(Cc2ccccc2Cl)[C@@H]1c1ccc(CO)cc1`, the composite z-score is 0.215.
To `CCCC=C(CCC)[C@@H](NC(=O)OCC(C)C)c1ccccc1` belongs 0.172; to `OCC1C=C(/C=C/c2ccccc2)CN1Cc1ccccc1Br` (stereo not given), -0.18.
To `CN1C(=O)C2C=CC(C(O)C=Cc3ccc([N+](=O)[O-])cc3)N(Nc3ccccc3)C2C1=O` (stereo not given) belongs 0.198; to `COC(=O)[C@@]1(Cc2ccccc2)[C@H]2c3cc(C(=O)N4CCCC4)n(Cc4ccc(O)c(OC)c4)c3C[C@H]2CN1C(=O)c1ccccc1`, 0.553; to `CN(C)CCCCCCNC(=O)[C@@H]1C[C@@H]2C(=O)N3CCC[C@H]3C(=O)N2[C@@H]1c1ccc(O)cc1`, -0.135.
To `C[N+](C)(C)CCCC[C@@H]1NC(=O)[C@H]2C[C@@H](C(=O)NCCCCCCNC(=O)CS)[C@@H](c3ccc(O)cc3)N2C1=O` belongs -0.103; to `COC(=O)C(CC#Cc1ccc2c(c1)[C@]1(C(=O)N2)[C@H](c2ccccc2OCCO)N2[C@H](c3ccccc3)[C@H](c3ccccc3)OC(=O)[C@H]2[C@@H]1C(=O)O)C(=O)OC`, 0.411; to `NCCCCCNC(=O)[C@H]1C[C@H]2C(=O)N3CCC[C@H]3C(=O)N2[C@H]1c1ccc(O)cc1`, 0.223.
`C=CCC(OC(C)=O)[C@@H]1[C@@H](N(Cc2ccc(-c3ccccc3)cc2)C(=O)Cc2ccc(F)cc2)c2cc(OCCCO)ccc2N1C(=O)c1ccc2ccccc2c1` (stereo not given in full) came in with a composite z-score of 0.16.
The figure for `CCOc1ccc(N2C(=O)CSC2c2cccc([N+](=O)[O-])c2)cc1` (stereo not given) is 0.65; for `C=C(CCCC)/C(=C/C[C@H](OC(C)=O)c1ccccc1OCCO)c1cnc2ccccc2c1` it is -0.0464.
The figure for `C=CC[C@]1(C(N)=O)COC(c2ccc(OCCCO)cc2)=N1` is 0.2.
To `COCCOC(=O)N1C(=O)[C@@]2(c3cc(C#CC4=CCCCC4)ccc31)[C@H](C(N)=O)[C@H]1C(=O)O[C@H](c3ccccc3)[C@H](c3ccccc3)N1[C@@H]2c1ccc(O)cc1` belongs 0.671.
As to `O=C1O[C@@H](c2ccccc2)[C@@H](c2ccccc2)N2[C@@H](c3ccc(OCCO)cc3)[C@]3(C(=O)Nc4ccc(C#CC5=CCCCC5)cc43)[C@@H](C(=O)N3CCCCCCC3)[C@H]12`, the composite z-score was found to be 1.55.
The figure for `COc1ccc([Si](C)(C)[C@@H]2[C@@H](CCn3cc([C@H](O)c4ccccc4)nn3)O[C@]3(C(=O)N(Cc4cccc(N5CCC5=O)c4)c4ccccc43)[C@H]2C)cc1` is -0.285.

Values taken from PubChem BioAssay.
